Source: PubChem
Sampled rows, rich in hits. Any-hit rate of the full collection: about 7.3%.
NPC1 promoter act = NPC1 promoter activation | Huh7 NPC1 promoter luciferase reporter, 24 h | actives 2.4% (n = 320,000) | AID 485313 | Potency, µM (doses to about 9.22 µM), for inactives: at the highest dose activation, hits mostly activators; further: % of control where 0% means no effect; nearly all actives have a fitted effect of over 60% in size
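Readout is luciferase luminescence, reflecting NPC1 promoter activation in stably transfected Huh7 cells after 24 h compound exposure at 37 °C in reduced-serum medium with 10% FBS.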
SMN2 splice enh = increases expression of the SMN2 splice variant | AID 1458 | Potency, µM (titrated, usually from 46.1 µM), without a hit: top-dose activity change, positive = activation, hits mostly activators | actives 2.8% (n = 210,000) | HEK293 SMN2-luciferase splicing reporter, luminescence, 30-36 h; further: % of control where 0% means no effect; nearly all actives have a fitted effect of over 55% in size
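HEK293 cells carry an SMN2 minigene-luciferase reporter in which exon 7 inclusion puts luciferase in frame. Cells were seeded at 2000 cells/well, attached for 10-12 hours, then exposed to compounds for 30-36 hours at 37C before ONE-Glo luminescence.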
p53 reactivation = restores transcriptional activity of mutant p53 | H1299 p53-A138V BP100-luciferase reporter, luminescence, 24 h | Potency, µM (series often up to 92.2 µM), for inactives: top-dose activity change, positive = activation, hits mostly activators | actives 0.063% (n = 320,000); further: % of control where 0% means no effect; nearly all actives have a fitted effect of over 45% in size
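p53-null H1299 cells stably carrying temperature-sensitive p53-A138V and a BP100-luciferase reporter were pinned with compounds (4-point, 1:5 series) and held 24 hrs at 37 deg C. Luminescence was read 10 min after detection reagent.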
Rab9 promoter act = activators of Rab9 promoter; Huh7 Rab9 promoter-luciferase reporter, luminescence, 24 h; Potency, µM (titrated, usually from 9.22 µM), for the others: at the top dose activation, negative = inhibition, usual class: activators; actives 2.8% (n = 320,000); further: % of control where 0% means no effect; nearly all actives have a fitted effect of over 60% in size
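Huh7 reporter line, Rab9 promoter upstream of luciferase. Compound exposure 24 h at 37 °C in reduced-serum medium with 10% FBS. Read-out: luminescence.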
ELG1 genotox = inducers of genotoxicity in HEK293T ELG1-luciferase cells; HEK293T ELG1-luciferase reporter, luminescence, 16 h; Potency, µM (titrated, usually from 46 µM), for the others: at the highest dose activity change, positive = activation, usual class: activators; actives 1.3% (n = 330,000); AID 504466; further: % of control where 0% means no effect; nearly all actives have a fitted effect of over 60% in size
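Quantitative HTS format in 1536-well plates. HEK293T ELG1-luciferase reporter cells receive test compound and are incubated 16 hr at 37 °C, 5% CO2; ONE-Glo added, 30 min room temperature, then luminescence read.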
FLuc modulator = inhibits or activates purified firefly luciferase, miR-21 counter-screen | purified FLuc, Km substrates, luminescence inhibition | actives 6.9% (n = 360,000) | AID 588342 | Potency, µM (top dose mostly 57.5 µM), without a hit: at the highest dose activity change, negative = inhibition, most hits filed as inhibitors;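 further: plate controls were vehicle for no effect and reference inhibitor for full effect; nearly all actives have a fitted effect of over 55% in size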
Target sequence (P08659 whole entry, looked up): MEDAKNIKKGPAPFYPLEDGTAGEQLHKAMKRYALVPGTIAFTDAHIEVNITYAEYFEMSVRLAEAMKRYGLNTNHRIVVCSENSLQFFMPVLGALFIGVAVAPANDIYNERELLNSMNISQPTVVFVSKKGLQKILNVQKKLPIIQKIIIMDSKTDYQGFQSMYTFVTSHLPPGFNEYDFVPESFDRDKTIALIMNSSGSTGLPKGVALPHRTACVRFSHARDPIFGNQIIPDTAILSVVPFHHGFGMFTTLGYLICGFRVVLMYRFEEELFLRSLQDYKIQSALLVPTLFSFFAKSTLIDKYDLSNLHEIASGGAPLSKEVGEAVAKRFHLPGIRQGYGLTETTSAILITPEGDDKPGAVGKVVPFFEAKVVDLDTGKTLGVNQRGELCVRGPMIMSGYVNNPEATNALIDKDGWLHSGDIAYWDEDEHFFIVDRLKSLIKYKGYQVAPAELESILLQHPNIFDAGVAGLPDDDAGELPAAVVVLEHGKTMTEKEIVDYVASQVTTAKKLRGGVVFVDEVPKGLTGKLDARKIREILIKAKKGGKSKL
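Purified P. pyralis luciferase (10nM final) with 10uM D-luciferin and 10uM ATP (Km levels) in 50mM Tris acetate pH 7.5, 10mM Mg acetate, 0.01% Tween-20, 0.05% BSA; qHTS 6-point titration, ~60 µM downward; luminescence read.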
The depositor's hits bear a star; ? = inconclusive; . = not tested or not shown; [ ] = dose if it differs, or a comment. The call rests on the fitted dose curve; in most records, active means well fitted curve in the direction sought with a large enough effect; inconclusive means small, poorly fitted or top-dose-only effect, or another doubt; inactive means no such curve, though single readings can be large; an effect the other way counts as inactive or inconclusive. Potency means the concentration at half of the fitted maximal effect.

SMILES | NPC1 promoter act | SMN2 splice enh | p53 reactivation | Rab9 promoter act | ELG1 genotox | FLuc modulator
CC1(C)CC(=O)C2=C(C1)O[C@@]1(CCCCN3C(=O)c4ccccc4C3=O)Cc3cc(C#N)ccc3C2O1 | 0%[1.84 µM] | . | . | -7%[1.84 µM] | . | -1%[11.5 µM]
C/C(=N\Nc1ccc(Cl)cc1)c1c(O)cc(C)oc1=O | 23% | -20% | 6% | -2% | 21% | ?
CSc1ccccc1NC(=O)C1CC(c2c(F)cccc2Cl)=NO1 (configuration not stated) | 14% | . | . | 16% | ? | 17µM*
COc1ccc(-c2c(C)nc3c(-c4ccsc4)cnn3c2N)cc1 | 0.32µM* | . | ? | 0.25µM* | 1.8µM* | 0.6µM*
Cc1nn(CC(=O)Nc2ccc3c(c2)nc2n3CCN(C3CCCCC3)C2)c(=O)c2ccccc12 | 9% | . | 2% | -2% | 1% | 21µM*
NS(=O)(=O)c1ccc(NC(=O)c2ccc(-c3ccccc3)cc2)cc1 | -3% | 17% | 4% | -4% | 10% | -1%
CC(=O)OCOC(=O)CN(CC(=O)OCOC(C)=O)c1ccccc1OCCOc1ccccc1N(CC(=O)OCOC(C)=O)CC(=O)OCOC(C)=O | . | -13% | . | . | . | .
COc1cccc(CN2CCc3nc(Nc4ccc5c(c4)OCCO5)ncc3C2)c1 | . | . | . | . | . | 24µM*
COCCNC(=O)c1cc2sccc2n1C | -5% | . | 0% | -3% | 4% | -4%
c1ccc(-c2ccc(CN3CCSCC3)cc2)cc1 | 11% | . | ? | 0% | 5% | 27µM*
CC(C)(C)C(=O)Nc1ccc(C(=O)Nc2cccnc2)cc1 | ? | ? | ? | 4µM* | 21µM* | 21µM*
CC(=O)c1cccc(Nc2nc(=O)c3cccnc3s2)c1 | 2% | -7% | 2% | 1% | ? | ?
CC1(C)Cc2ccccc2-c2nnc(-c3ccccc3)n21 | -3% | -15% | -1% | 0% | -7% | -16%
CN(C)c1cccc(C(=O)Nc2ccc3nc4n(c(=O)c3c2)CCCCC4)c1 | 8% | -2% | 7% | 25% | 10% | 13µM*
CC(C)CCNC(=O)c1ccc(Cn2c(=O)c3cccn3c3cccnc32)cc1 | . | . | . | . | . | -4%
CN(C)CCn1c(=O)n(-c2cccc(Cl)c2)c(=O)c2c3c(sc21)CCCCC3 | -2% | . | -6% | 7% | 0% | 5%
Cc1cccc(C)c1N(CC(=O)NCc1ccco1)C(=O)CNS(=O)(=O)c1ccc(F)cc1 | -5% | . | -2% | 4% | -1% | -1%
COc1cc(Nc2ncc3c(n2)CCN(Cc2cc(F)cc(F)c2)C3)cc(OC)c1 | . | . | . | . | . | -4%
O=C(/C=C/c1ccc(Cl)cc1Cl)c1ccc[nH]1 | 13% | 7% | ? | 22% | ? | 2.7µM*
CC(NC(=O)c1c(O)c2ccccc2n(C)c1=O)c1ccccc1 (configuration not stated) | 3% | . | 21% | 14% | -1% | ?
CCN(C(=O)CSc1nnc(-c2ccc(F)cc2)n1C)C1CCS(=O)(=O)C1 (configuration not stated) | . | . | 5% | . | 2% | .
COC(=O)Cc1[nH]n(-c2ccccc2)c(=O)c1C=Nc1ccc(C)cc1 | 0% | . | 4% | -3% | 2% | 9.5µM*
O=C(N/N=C/c1cn(-c2ccccc2)nc1-c1ccc2c(c1)OCCO2)c1ccncc1 | ? | 11µM* | ? | ? | ? | -18%
CCN(CC)C(=O)c1cc(-c2ccc3c(c2)OCO3)on1 | 4µM* | . | ? | 3.5µM* | ? | 9.5µM*
COc1ccc(C(=O)Nc2ccc3oc(-c4ccc(F)cc4Cl)nc3c2)cc1 | . | . | . | . | . | -11%
COc1ccc(C(=O)N(O)c2ccccc2)cc1 | . | 3% | . | . | . | .
O=C(O)C[C@H](Cc1ccc2c(c1)OCO2)C(=O)O | . | -24%[9.22 µM] | . | . | . | .
CC(=O)c1c(C)[nH]c(C(=O)Nc2cccc(S(=O)(=O)N(C)c3ccccc3)c2)c1C | -13% | . | -4% | -7% | -17% | -9%
O=C(Nc1ccc2c(c1)OCO2)N1CCN(c2ccc(F)cc2)CC1 | ? | 22% | -8% | ? | 13% | 24µM*
Cc1ccc(-n2cc(CNCCc3ncc(C)[nH]3)c(-c3ccc(F)cc3)n2)cc1 | -3% | -26% | 24% | -2% | 7% | 27µM*
